This is part of a sample that, as a whole, favours compounds with a hit. Of some 83,000 tested, about 20% had one in any assay.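 Testing used 96-well plates and a 48-hour single-concentration exposure. Example: -40 means 40% of the starting cells died.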 Values without a mark were called inactive. Active and inactive are the calls of the source. Rule for the calls: active = growth percent below 10; inactive = the rest.
Each compound was assayed on OVCAR-5 ovarian (assay: NCI-60 one-dose screen, 48 h (100 = growth as untreated, 0 = no growth, -100 = all killed)). Details: 10 µM unless noted.

Structure (SMILES)	growth
CC1=C(C(=O)Nc2ccccc2)C(c2cccc3ccccc23)n2c(nc3ccccc32)N1 (configuration not stated)	76.3%
COc1ccc(NC(=O)CSc2nnc(-c3ccc(-c4nc5ccccc5[nH]4)cc3)o2)cc1	55.4%
COc1cc2cc(C(=O)N3C[C@@H](CCl)c4c3cc(OC(=O)N(C)CCSSCCN3CCOCC3)c3ccccc43)[nH]c2c(OC)c1OC	-42.8% (active)
CC(=O)C[n+]1cccc2c3ccccc3ccc21	103%
CC[C@]12C=CCN3CC[C@]4(C(=C(C(=O)OC)C1)Nc1cc(OC)c([C@@H]5[C@H]6O[C@H]6[C@@]6(CC)CC(C(=O)OC)=C7Nc8cc(O)ccc8[C@@]78CCN5[C@@H]68)cc14)[C@@H]32	-66.7% (active)
Cc1ccccc1Nc1nnc(-c2c[nH]c3ccccc23)o1	33.4%
COc1cncc(-c2ccc3ncnc(N4CCc5ccc(Cl)cc54)c3c2)c1	30%
Clc1ccc2c(NCCNC34CC5CC(CC(C5)C3)C4)ccnc2c1	-37.1% (active)
Cn1cc(-c2cc(N)n3nc(-c4c[nH]c5ccccc45)cc3n2)c2cc(Br)ccc21	-57.1% (active)
Cc1nn(-c2ccccc2)c2nc(C)n(CC(=O)N/N=C/c3cccc([N+](=O)[O-])c3)c(=O)c12	109%
Cc1ccc(S(=O)(=O)Nc2ccc(-c3ccc4c(c3)NC(=O)/C4=C\c3ccc[nH]3)cc2)cc1	90.8%
O=C1c2cccc3c(N4CCN(c5ccccc5)CC4)ccc(c23)C(=O)N1c1cccc(-c2nn(-c3ccccc3)cc2-c2nc3ccccc3s2)c1	108%
COc1ccc(-c2cc(-c3cc(C(C)C)c(O)cc3C)nn2-c2ccc(S(N)(=O)=O)cc2)cc1	65.8%
Clc1ccc(-c2nc3c4c(-c5ccccc5)c(-c5ccccc5)n(Cc5ccccc5)c4ncn3n2)cc1	16.6%
Cc1ccc(-c2cc(C(=O)N=Nc3c(O)[nH]c4ccc(F)cc34)c3ccccc3n2)cc1	70%
COc1ccc(/C=C/c2nc3ccccc3n3c(-c4cccc([N+](=O)[O-])c4)nnc23)cc1	-59.9% (active)
O=C(c1ccc(O)cc1)C1[C@H](c2ccc(Cl)cc2)[C@@H](c2ccccc2)NC12C(=O)Nc1ccccc12 (some centres not stated)	9.48% (active)
N#C/C(=C1/C(=O)Nc2ccccc21)c1nnc(NC(=O)c2ccc(-n3c(=O)[nH]c4ccccc4c3=O)cc2)s1	63.5%
CN(C(=O)CN1C(=O)/C(=C/c2ccco2)SC1=S)C1CCS(=O)(=O)C1 (configuration not stated)	111%

Structure (SMILES)	growth
COc1c2c(cc3c1C(CCc1ccccc1)N(C)CC3)OCO2 (configuration not stated)	16.2%
COc1cc(C2CC(c3ccc(F)cc3)=Nc3c(N)nc(N)nc3N2)ccc1Oc1nc(Nc2ccc(F)cc2)nc(N(C)C)n1 (configuration not stated)	100%
CC(C)C[C@H](NC(=O)CNC(=O)C[C@H]1O[C@@H]2OC3(C)CC[C@H]4[C@H](C)CC[C@@H]([C@H]1C)[C@@]24O3)B(O)O	-32.6% (active)
Cc1[nH]nc2ccc3nc(-c4cnn(CCO)c4)c4c(c3c12)CCCC4	90.4%
CCCN(CCC)S(=O)(=O)c1ccc(C(=O)O)cc1.CCCN(CCC)S(=O)(=O)c1ccc(C(=O)O)cc1.[Cl][Pt+2][Cl].[NH2-].[NH2-]	24.5%
COc1ccc(N=Nc2c(N)nn3c(-c4ccc5c(c4)C=S=C5)ccnc23)cc1	80.4%
O=C(NNC(=O)c1ccc(OCc2nc3ccc(Cl)cc3[nH]2)cc1)Nc1ccc(Cl)c(Cl)c1	83.8%
Cc1nc(Nc2ccccn2)sc1C1=NNC(c2ccccc2F)C1 (configuration not stated)	82.8%
COc1ccc(-c2nc3ccccc3n2CC(=O)N=Nc2c(O)[nH]c3ccc(Br)cc23)cc1	113%
CC[C@]12C=CCN3CC[C@@]4(c5ccc(OC)cc5N(C)[C@H]4[C@@](O)(C(=O)OC)[C@@H]1OC(=O)CCC[P+](c1ccc(OC)cc1)(c1ccc(OC)cc1)c1ccc(OC)cc1)[C@@H]32	-96.5% (active)
COc1ccc(-c2cc(C(=O)N=Nc3c(O)[nH]c4ccc(Cl)cc34)c3ccccc3n2)cc1OC	104%
Fc1ccc(Nc2nnc(-c3c[nH]c4ccccc34)o2)cc1	105%
O=C(NN1C(=O)/C(=C/C=C/c2ccc([N+](=O)[O-])o2)SC1=S)c1ccc(O)cc1	-98.7% (active)
Cc1cccc(-c2ccccc2Oc2ccc3nnc(Cl)n3n2)c1	104%
C[C@H](NC(=O)c1ccc2c(-c3ccc(C(F)(F)F)cc3)cccc2c1)c1ccccn1	75.2%
Cc1ccc(C(=O)Nc2cc(-c3ccccc3)cc(C(F)(F)F)c2)cc1C#Cc1cnc2cccnn12	85.3%
O=[N+]([O-])c1cccc(-c2nnc3c(/C=C/c4ccc(F)cc4)nc4ccccc4n23)c1	108%
O=C1Nc2cc(-c3ccc(NS(=O)(=O)c4ccc(C(F)(F)F)cc4)cc3)ccc2/C1=C/c1ccc[nH]1	45.1%

— PubChem BioAssay (NCI)
